Sampled rows, rich in hits. Any-hit rate of the full collection: about 19%.
IL1B secr inh: inhibitors of inflammasome signaling (IL-1 beta secretion); activity change, % at 57.5 µM; THP-1 LPS/ATP IL-1B secretion, AlphaLISA, 16 h; stronger effect = lower value; 360,000 compounds, 4.7% hits; in the data active = activity change below about -50%; inconclusive = mostly about -30% to -49%
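Secreted IL-1B measured by AlphaLISA bead assay after 16 h compound exposure of THP-1 cells; compounds (final up to 57.5 uM) added 1 h before LPS (250 ng/mL) and ATP (1.25 mM) stimulation; lower signal means less secretion.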
DT40 TDP1 no CPT: qHTS for Inhibitors of human tyrosyl-DNA phosphodiesterase 1 (TDP1): qHTS in cells in absence of CPT; AID 686978, 2013; 420,000 compounds, 15% hits; Potency, µM (titrated, usually from 46.2 µM), for the others: top-dose activity change, negative = growth inhibition, actives largely listed as inhibitors; DT40 Tdp1-/- hTDP1 cells, no CPT, ATP luminescence, 48 h; note: potency is the fitted concentration of half-maximal effect; nearly all actives have a fitted effect of over 55% in size
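Seeded 400 DT40-hTDP1 cells/well (vehicle DMSO, no 20 nM CPT); pinned compounds; ≥48 hr at 37 °C; CellTiter-Glo luminescence as viability measure.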
HT1080-NT tox: kills 2HG-producing HT-1080-NT fibrosarcoma cells; HT-1080-NT fibrosarcoma viability, CellTiter-Glo ATP luminescence, 48 h; Potency, µM (series often up to 46.1 µM), for inactives: at the top dose activity, negative = less viability, most hits filed as cytotoxic; 360,000 compounds, 1.6% hits;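 note: NT is the 2HG producing partner of a matched IDH1 knockdown line; potency is the fitted concentration of half-maximal effect; 0% = DMSO-treated cells and -100% = media-only wells without cells; nearly all actives have a fitted effect of over 55% in size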
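Toxicity toward the 2HG-producing NT line was scored as %Activity, normalised to DMSO and no-cell wells, from CellTiter-Glo luminescence after 48 hours' treatment.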
HT1080 IDH1KD tx: HT-1080 IDH1 knockdown cell toxicity (counter line); AID 686971; 360,000 compounds, 2% hits; HT-1080 IDH1 knockdown viability, ATP luminescence, 48 h; Potency, µM (titrated, usually from 46.1 µM), for inactives: top-dose activity, negative = toxicity, most hits filed as cytotoxic;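 note: potency is the fitted concentration of half-maximal effect; 0% = DMSO wells and -100% = cell-free medium wells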
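Luminescent ATP read-out (CellTiter-Glo, 10 min at room temperature) after 48 h compound exposure at 37 °C gave viability of IDH1-knockdown HT-1080 cells. Activity was normalised to DMSO and cell-free wells, then fitted as concentration-response curves.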
ELG1 repair inh: ELG1-dependent DNA repair inhibition. 330,000 compounds, 2.3% hits. HEK293T ELG1-luciferase reporter, luminescence, 16 h; DNA damage induced by 5-fluorouridine. Potency, µM (series often up to 46.1 µM), without a hit: at the highest dose activity change, negative = inhibition, hits mostly inhibitors; note: potency is the fitted concentration of half-maximal effect; nearly all actives have a fitted effect of over 55% in size
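Cells (2,000 per well) received 5-fluorouridine plus test compound or DMSO and were incubated 16 hr at 37 °C, 5% CO2. Luciferase activity was read by luminescence 30 min after ONE-Glo addition; signal suppression marked inhibition of damage-induced ELG1 function.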
DT40 TDP1 CPT: growth inhibition of DT40 Tdp1-/-;hTDP1 cells with camptothecin (screen for TDP1 inhibitors). chicken DT40 Tdp1-/-;hTDP1 cells + 20 nM CPT, ATP luminescence, 48 h. Potency, µM (top dose mostly 46.2 µM), for the others: at the highest dose activity change, negative = growth inhibition, actives largely listed as inhibitors. 420,000 compounds, 12% hits; note: potency is the fitted concentration of half-maximal effect; nearly all actives have a fitted effect of over 55% in size
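Chicken DT40 Tdp1-/- cells stably complemented with human TDP1 were seeded at 400 cells/well in medium containing 20 nM camptothecin, exposed to pin-transferred compounds, and grown at 37 °C for at least 48 hr. Viability was read as ATP luminescence.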
* marks the source's active call; other numbers are inactive results; i = inactive; ? = inconclusive; . = not tested or not shown; [ ] = another dose, or the depositor's remark. Unless noted, calls come from the whole dose curve; as a rule, active = well fitted curve in the direction sought with a large enough effect; inconclusive = small, poorly fitted or top-dose-only effect, or another doubt; inactive = no such curve, though single readings can be large; an effect the other way counts as inactive or inconclusive. Unless noted, % is set by controls: 0 for no effect and ±100 for the full control effect.

SMILES	IL1B secr inh	DT40 TDP1 no CPT	HT1080-NT tox	HT1080 IDH1KD tx	ELG1 repair inh	DT40 TDP1 CPT
CCN(CC)C(=O)c1sc(NC(=O)C(Sc2ccccc2)c2ccccc2)c(C(=O)OC(C)C)c1C (stereo unspecified)	-18	16µM*	-9%	-12%	?	?
CC(=O)c1cccc(OCc2cc(C(=O)N(C)C(C)c3ccccn3)no2)c1 (stereo unspecified)	i	?	6%	-4%	4%	?
O=C(COc1cccc(NC(=O)c2ccccc2)c1)c1ccc(F)cc1	-6	-49%	-6%	-27%	?	?
O=C(Nc1cccc(S(=O)(=O)N2CCCC2)c1)c1cc(-c2ccccn2)nc2ccccc12	?	21µM*	-27%	-6%	?	23µM*
C(=N\Nc1ccccn1)/c1ccc(N2CCOCC2)cc1	-25	16µM*	-1%	0%	?	23µM*
COc1ccccc1NS(=O)(=O)c1ccc(C)c(C(=O)NCC2(N(C)C)CCCCC2)c1	?	2%	-3%	-11%	0%	3%
Cc1cc(/C=c2/sc3nc4ccccc4n3c2=O)c(C)n1-c1ccccn1	-58*	18µM*	-20%	6%	?	?
CCn1c(-c2ccccc2F)nc2cc(NC(C)=O)cc(C(=O)N(C)Cc3cn(C)nc3C)c21	.	-14%	.	.	.	24%[9.04 µM]
O=C(N/N=C/c1cc2ccccc2nc1Cl)[C@H]1C[C@@H]1c1ccccc1	0	16µM*	0%	-3%	?	21µM*
Clc1ccc(-[n+]2c(-c3cccc(Br)c3)[nH]c3nc4ccccc4nc32)cc1	.	26µM*	21%	28%	?	?
Cc1ccc2nc(Cl)c3cc(C(=O)N(C)C4CCCCC4)sc3c2c1	.	-17%	.	.	.	-16%
CNc1ncnc2ccc(-c3ccccc3OC)cc12	.	21µM*	.	.	.	?
C#CCOCCOCCOCCNc1nc(N2CCN(C(=O)[C@H](CCCN=C(N)N)n3cc(C(N)[C@@H](C)CC)nn3)CC2)nc(N2CCN(C(=O)[C@H](CC(N)=O)n3cc([C@@H](N)CC(N)=O)nn3)CC2)n1 (stereo partly specified)	11	-10%	-24%	-4%	?	?
O=S(=O)(Nc1cc2nc3ccccc3nc2n1Cc1ccccc1)c1ccc(Cl)cc1	-91*	23µM*	?	-6%	?	?
O=C1[C@H]2[C@@H](c3ccc(F)cc3)N3C(=O)N(c4cccc(Cl)c4)C(=O)[C@@]3(Cc3ccc(Cl)cc3)[C@H]2C(=O)N1C1CCCCC1	-23	?	-5%	-7%	-12%	16µM*
COc1ccccc1N1CCN(S(=O)(=O)c2c(C)sc3ncn(CC(=O)Nc4ccccc4F)c(=O)c23)CC1	.	-3%	.	.	.	1%
CCN(CC)CCN(C(=O)CCS(=O)(=O)c1ccccc1)c1nc2cc(OC)c(OC)cc2s1	8	?	6%	13%	-1%	?
Nc1c(C(=O)NCc2ccc3c(c2)OCO3)c2nc3ccccc3nc2n1CCCN1CCOCC1	-98*	?	?	7%[9.24 µM]	?	23µM*
Cc1ccccc1Cn1c(COc2ccc(Cl)cc2)nc2ccccc21	.	13µM*	.	.	.	?
Oc1ccc(-c2nccs2)cc1	0	-21%	11%	-1%	.	-14%
CC1CCN(C(=O)CSc2nc3ccccc3nc2Cc2ccccc2)CC1	.	10µM*	.	.	.	15µM*
Cn1nc(C(=O)OCc2ccc(Br)cc2F)c2ccccc2c1=O	-8	-29%	0%	6%	?	-24%
c1ccc(-c2nc3ccccn3c2NCc2ccc3c(c2)OCO3)cc1	?	-29%	0%	3%	-1%	-15%
COc1ccc(OC)c(NC(=O)c2cccc(NC(=O)c3ccco3)c2)c1	-15	?	?	25%	.	?
O=C(CCNC(=O)c1ccccc1)NNC(=O)c1ccccc1Br	24	-9%	0%	-1%	28%	7%
SMILES	IL1B secr inh	DT40 TDP1 no CPT	HT1080-NT tox	HT1080 IDH1KD tx	ELG1 repair inh	DT40 TDP1 CPT
COc1ccc(C(=O)/C=C/c2ccc(O)cc2)cc1	-57*	?	-28%	2%	9%	-22%
Cc1ccc(CC(=O)Nc2ccncc2)cc1	1	4.6µM*	-13%	-9%	-2%	5.8µM*
COc1ccc(C(C(=O)NC2CCCCC2)N(C(=O)c2ccco2)c2ccc(-n3cnnn3)c(C)c2)cc1 (stereo unspecified)	5	-27%	12%	6%	.	-23%
Cc1cn2c(=O)c(S(=O)(=O)NCCc3ccccc3)c(C)nc2s1	.	-7%	.	.	.	-23%
CCN1CCN(CNC(=O)c2cnccn2)CC1	6	0%	-4%	1%	15%	18µM*
COc1ccc(-c2cn3cc(Br)cnc3n2)cc1	-8	?	-1%	-3%	?	26µM*
Cc1ncc(C[n+]2csc(CCOP(=O)(O)OP(=O)(O)O)c2C)c(N)n1	.	7%	.	.	.	-8%
O=C(CN1CCN(c2ccccc2O)CC1)Nc1ccc([N+](=O)[O-])cc1Br	6	23µM*	-7%	-23%	?	?
OC[C@H]1O[C@@H](n2cnc3c(N[C@H]4C[C@H]5CC[C@@H]4C5)ncnc32)[C@H](O)[C@@H]1O	.	0%	.	.	.	6%
CC(C)N1CCSC1=S	17	6%	11%	2%	.	8%
CC(C)Cc1ccccc1O	.	.	.	.	14%	.
O=C(COC(=O)c1cc(=O)[nH]c2ccccc12)Nc1ccc(F)cc1	9	-6%	-2%	0%	4%	-11%
COc1ccc(-c2nc3ccccc3c(=O)n2CCOc2ccccc2C)cc1	28	18µM*	-6%	10%	-1%	?
CCn1ccnc1CN(C)C(=O)c1cc(COc2ccccc2SC)on1	i	-29%	1%	3%	?	?
COc1ccc(OC)c(CN2CCN(C(=O)c3cccc(S(=O)(=O)Nc4ccccc4OC)c3)CC2)c1	-17	?	-6%	-3%	?	?
CC(C)NC(=S)NC(=O)/C=C/c1ccc(F)cc1	-53*	15µM*	-3%	2%	-5%	21µM*
O=C1/C(=C/c2cccc([N+](=O)[O-])c2)CSc2ccc(Cl)cc21	-1	-19%	20%	13%	-1%	2%

Compound activity (PubChem)
